In PubChem BioAssay (NCI) one finds growth inhibition data, which are given here for 23 compounds.

SMILES strings stand for the structures. Compounds without any hit were thinned out: in the full panel of roughly 79,000, 15% have a hit. Values without a mark were called inactive. Calls of active or inactive are those of the source. No stated cut-off is given here; in the data, active means growth inhibition above about 70%; inactive means the rest.

The nature of assay [1]: NCI Yeast Anticancer Drug Screen. Data for the rad50 strain (AID 155).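 Further: 0% = growth of vehicle-only cultures of the same strain.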 Conditions: S. cerevisiae rad50 strain growth inhibition; at 50.0 µM; active compounds read high. Put shortly:
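Vehicle-treated cultures provide the reference for the growth inhibition reported for compound-exposed, repair-deficient yeast.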

Assay [2] in a line: NCI Yeast Anticancer Drug Screen. Data for the mec2-1 strain (AID 157). To be noted: S. cerevisiae mec2-1 strain, at 50.0 µM, active compounds read high. Put shortly:
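Cells of the genetically defined mec2-1 yeast strain are incubated with test compound. Inhibition of growth is calculated against vehicle-treated controls.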

Assay [3] in a line: NCI Yeast Anticancer Drug Screen. Data for the sgs1 mgt1 strain (AID 161).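 Further: 0% = growth of cultures given vehicle only.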 Conditions: S. cerevisiae sgs1 mgt1 strain, at 50.0 µM, active compounds read high. The gist of the method: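 Mutant yeast exposed to compound; growth scored against vehicle-only wells.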
Assay [4] can be described thus: NCI Yeast Anticancer Drug Screen. Data for the cln2 rad14 strain (AID 165).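 Further: 0% = growth equal to vehicle treated cultures.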 Conditions: S. cerevisiae cln2 rad14 strain, at 50.0 µM, active compounds read high. The gist of the method: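 The screen exposed genetically defined yeast (cln2 rad14) to test compounds and scored growth inhibition relative to vehicle-treated controls.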
Assay [5] can be described thus: NCI Yeast Anticancer Drug Screen. Data for the bub3 strain (AID 167). To be noted: S. cerevisiae bub3 mutant strain, at 50.0 µM, active compounds read high. The gist of the method:
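Mutant yeast screening strain plus compound; vehicle-treated cultures serve as the 0% inhibition reference.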

The nature of assay [6]: NCI Yeast Anticancer Drug Screen. Data for the mlh1 rad18 strain (AID 175). To be noted: S. cerevisiae mlh1 rad18 strain growth inhibition; at 50.0 µM; active compounds read high. The gist of the method:
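Compound-treated yeast growth, normalised to vehicle controls. Strain bears defined DNA repair mutations.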

With `O=C(Nc1ccccc1)Oc1cccc(-c2ccc(-c3ccccc3)cc2)c1`, the growth inhibition in assay [1] is 29.4%; in assay [2] it was 6.5%; in assay [3] it was 33.7%; in assay [4], 18.9%; in assay [5] it was 49.5%; in assay [6], 18.2%.
For the compound `CC(NC(=O)C(Cc1ccc(OC(=O)c2ccccc2)cc1)NC(=O)OC(C)(C)C)C(=O)NCC(=O)NC(Cc1ccccc1)NC(=O)OCc1ccccc1` (stereo not drawn), the growth inhibition is -11.7% in assay [1]; -24.6% in assay [2]; -27.7% in assay [3]; 7.35% in assay [4]; -25.4% in assay [5]; -8.95% in assay [6].
Consider `CC1CCCc2c(CC3CC(=O)NC(=O)C3)nc(N)nc21` (stereo not drawn), for which the growth inhibition in assay [1] is 6.75%; in assay [2] it was 5.25%; in assay [3], -18.8%; in assay [4] it was -7.85%; in assay [5] it was -4.7%; in assay [6], -23.4%.
Consider `Cc1cc(C)c(Br)c(C)c1`, for which the growth inhibition in assay [1] was 1.55%; in assay [2], 0.45%; in assay [3] it was -2%; in assay [4], -20.2%; in assay [5] it was -4.95%; in assay [6] it was -12.7%.
On to `COc1cc([N+](=O)[O-])c(OC)cc1Nc1ccccc1C(=O)O`, for which the growth inhibition is 13.1% in assay [1]; -12.8% in assay [2]; 22.1% in assay [3]; 18.2% in assay [4]; 29.4% in assay [5]; 16% in assay [6].
As for `c1ccc2c(c1)CCc1c-2n[nH]c1-c1[nH]nc2c1CCc1ccccc1-2`, the growth inhibition is -12.1% in assay [1]; -10% in assay [2]; -1.3% in assay [3]; -21.9% in assay [4]; -26.2% in assay [5]; -5% in assay [6].
For the compound `CC(=O)N(C)CCCCCCN(C)C(C)=O`, the growth inhibition in assay [1] is 8.95%; in assay [2] it was 8.05%; in assay [3], 10.7%; in assay [4], 3.05%; in assay [5] it was 7.2%; in assay [6], 9.35%.
Regarding `O=C(O)c1ccc(NC(=S)NC(=O)c2cccc([N+](=O)[O-])c2)cc1`, the growth inhibition in assay [1] was 5.55%; in assay [2], 16%; in assay [3], 16%; in assay [4] it was 16.8%; in assay [5], 23.6%; in assay [6] it was 23.6%.
Turning to `ClC(Cc1ccccc1)(c1ccccc1)c1ccccc1`, the growth inhibition in assay [1] is -26.6%; in assay [2] it was 13.5%; in assay [3], -0.8%; in assay [4], -26.9%; in assay [5], 13.8%; in assay [6], -3.6%.
On to `O=C(O)Cc1cc(O)c(CC(=O)O)cc1O`, for which the growth inhibition in assay [1] is -11.9%; in assay [2], -21.9%; in assay [3], -49.4%; in assay [4], -20.4%; in assay [5], -22.4%; in assay [6] it was -4.1%.
Consider `O=C(CN(c1ccc(S(=O)(=O)O)cc1)c1ccc(S(=O)(=O)O)cc1)Nn1cnc2ccc(S(=O)(=O)N(c3ccc(S(=O)(=O)O)cc3)c3ccc(S(=O)(=O)O)cc3)cc2c1=O`, for which the growth inhibition in assay [1] was 29.1%; in assay [2] it was 6.15%; in assay [3], 31.2%; in assay [4], 19.2%; in assay [5], 26%; in assay [6], 34.1%.
For the compound `CNC(=O)CCC(NC(=O)OC(C)(C)C)C(=O)NC(Cc1ccc(NC(=O)CCCCC(C)=O)cc1)C(=O)NCC(=O)NC` (stereo not drawn), the growth inhibition in assay [1] was -18.3%; in assay [2], 13.9%; in assay [3], -0.25%; in assay [4], 9.8%; in assay [5] it was 3.75%; in assay [6], -2.1%.
Take `Cc1ccc(N=C=O)cc1N1C(=O)N(c2cc(N=C=O)ccc2C)C1=O`: the growth inhibition was -41.5% in assay [1]; -55% in assay [2]; -48% in assay [3]; -139% in assay [4]; -10.5% in assay [5]; -60.4% in assay [6].
As to `Cc1cc2c(cc1Cl)SSc1cc(Cl)c(C)cc1S(=O)(=O)Nc1nc(N)nn1C(O)n1nc(N)nc1NS2(=O)=O`, the growth inhibition was 7.65% in assay [1]; 11.4% in assay [2]; 9.1% in assay [3]; 20.7% in assay [4]; 30.4% in assay [5]; 0.45% in assay [6].
Consider `COC(NC(N)=O)C(=O)O` (stereo not drawn), for which the growth inhibition in assay [1] was 6.9%; in assay [2] it was 12.3%; in assay [3], -1.25%; in assay [4], -0.9%; in assay [5], 11.9%; in assay [6], 13.7%.
As to `O=c1[nH]c2cc(Cl)ccc2nc1/C=C(\O)c1ccco1`, the growth inhibition in assay [1] is 7.55%; in assay [2], -10.4%; in assay [3] it was -16.1%; in assay [4], 10.3%; in assay [5] it was -33.6%; in assay [6] it was 13.3%.
In the case of `CC(=O)c1ccc2ccc3ccccc3c2c1`, the growth inhibition is 15.2% in assay [1]; -0.6% in assay [2]; 18.6% in assay [3]; -31.1% in assay [4]; 1.15% in assay [5]; 11.8% in assay [6].
Turning to `C=CCN(CC=C)P(=O)(N(CC=C)CC=C)N(CC=C)CC=C`, the growth inhibition is 22.3% in assay [1]; 8.9% in assay [2]; 16.4% in assay [3]; 0.15% in assay [4]; 17.6% in assay [5]; 21.4% in assay [6].
With `CC(=O)OCCOCNC(=S)N/N=C/c1ccccn1`, the growth inhibition in assay [1] is 24.2%; in assay [2], 26%; in assay [3], -8.35%; in assay [4], 6.7%; in assay [5], 12.6%; in assay [6], 45.6%.
As for `NC(=O)N/N=C/C1CCc2ccccc2C1` (stereo not drawn), the growth inhibition in assay [1] is 6.45%; in assay [2] it was -10.4%; in assay [3], -12.3%; in assay [4] it was -6.2%; in assay [5] it was -1.4%; in assay [6], 1.5%.
`OC(CC1CCCCN1)c1cc2c(Cl)cc(Cl)cc2c2cc(C(F)(F)F)ccc12` (stereo not drawn): the growth inhibition in assay [1] is 68%; in assay [2], 50.6%; in assay [3], 42.5%; in assay [4] it was 30.1%; in assay [5], 98.8% (active); in assay [6], 52%.
As for `CN1C(=O)C(O)C[C@@H]1c1ccc(F)cc1` (stereo partly drawn), the growth inhibition was -5% in assay [1]; 6.8% in assay [2]; 12.7% in assay [3]; 16.6% in assay [4]; -0.25% in assay [5]; -30.4% in assay [6].
Regarding `CCCCCCOC(=O)C(C)(O)C(Cl)c1ccccc1` (stereo not drawn), the growth inhibition in assay [1] is 3.95%; in assay [2] it was -0.45%; in assay [3] it was -5.4%; in assay [4], 3.9%; in assay [5], 9.3%; in assay [6] it was -10.2%.
